IL1B secr inh – qHTS for Inhibitors of Inflammasome Signaling: IL-1-beta AlphaLISA Primary Screen | activity change, % at 57.5 µM | AID 743279, 2014 | 360,000 tested, 4.7% active | THP-1 LPS/ATP IL-1B secretion, AlphaLISA, 16 h; active compounds read low; in the data active = activity change below about -50%; inconclusive = mostly about -30% to -49%
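THP-1 cells pretreated 1 hr with compounds (up to 57.5 uM final), then stimulated with LPS (250 ng/mL final) plus ATP (1.25 mM final); secreted IL-1B measured by AlphaLISA after 16 hr, decreased signal indicating inhibition.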
TDP1 cell noCPT – qHTS for Inhibitors of human tyrosyl-DNA phosphodiesterase 1 (TDP1): qHTS in cells in absence of CPT; DT40 Tdp1-/- hTDP1 cells, no CPT, ATP luminescence, 48 h; Potency, µM (highest dose often 46.2 µM), hits mostly inhibitors; 420,000 tested, 15% active; also: nearly all actives have a fitted effect of over 55% in size
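No-CPT arm: Tdp1-/-;hTDP1 DT40 cells (400/well) plus compounds, incubated ≥48 hr at 37 °C. Readout CellTiter-Glo luminescence.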
DT40 TDP1 CPT – qHTS for Inhibitors of human tyrosyl-DNA phosphodiesterase 1 (TDP1): qHTS in cells in presence of CPT; chicken DT40 Tdp1-/-;hTDP1 cells + 20 nM CPT, ATP luminescence, 48 h; Potency, µM (doses to about 46.2 µM), most hits filed as inhibitors; 420,000 tested, 12% active; AID 686979, 2013; also: nearly all actives have a fitted effect of over 55% in size
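Cell growth measured by CellTiter-Glo luminescence after a minimum 48 h, 37 C compound exposure with 20 nM CPT in Tdp1-knockout DT40 cells stably expressing hTDP1, seeded 400/well; qHTS titration format.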
HT1080-NT tox – qHTS for induction of synthetic lethality in tumor cells producing 2HG: qHTS for the HT-1080-NT fibrosarcoma cell line | HT-1080-NT fibrosarcoma viability, CellTiter-Glo ATP luminescence, 48 h | Potency, µM (highest dose often 46.1 µM), usual class: cytotoxic | AID 686970, 2013 | 360,000 tested, 1.6% active;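 also: NT is the 2HG producing partner of a matched IDH1 knockdown line; nearly all actives have a fitted effect of over 55% in size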
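Fibrosarcoma NT cells, 750 per well in 5% FBS RPMI, were exposed to compound for 48 hours. Viability: CellTiter-Glo luminescence.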
HT1080 IDH1KD tx – qHTS for induction of synthetic lethality in tumor cells producing 2HG: qHTS for the HT-1080-IDH1KD cell line. 360,000 tested, 2% active. Potency, µM (titrated, usually from 46.1 µM), usual class: cytotoxic. HT-1080 IDH1 knockdown viability, ATP luminescence, 48 h
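Using the IDH1-knockdown HT-1080 line run in the same batch and compound series as the NT line, viability after 48 h at 37 °C was determined by CellTiter-Glo luminescence and expressed as % activity.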
Of the large screens only hits and unclear results are named; the others gave an inactive call; ! = a repeat was not active. An excerpt weighted towards active compounds, which were near 19% of everything screened. Unless noted, calls follow the shape of the dose curve; as a rule, active = well fitted curve in the direction sought with a large enough effect; inconclusive = small, poorly fitted or top-dose-only effect, or another doubt; inactive = no such curve, though single readings can be large; an effect the other way counts as inactive or inconclusive.

CC(=O)c1cccc(N=Nc2c(-c3ccccc3)[nH]n(-c3ccccc3)c2=O)c1	TDP1 cell noCPT inconclusive, DT40 TDP1 CPT inconclusive
Cc1c(-c2nnc(SCC(=O)Nc3ccc(Br)cc3)o2)nnn1-c1ccc(F)cc1	DT40 TDP1 CPT inconclusive (no result: IL1B secr inh, HT1080-NT tox, HT1080 IDH1KD tx)
Cc1cc(Cl)ccc1OCCCC(=O)Nc1cc(S(=O)(=O)N2CCOCC2)ccc1N1CCOCC1	TDP1 cell noCPT 16µM, DT40 TDP1 CPT inconclusive
COc1ccc(NC(=O)CSc2nc3c(sc4ccccc43)c(=O)n2CCCN2CCCC2)cc1	TDP1 cell noCPT inconclusive, DT40 TDP1 CPT 21µM, HT1080-NT tox inconclusive, HT1080 IDH1KD tx inconclusive
CCN(CC)c1ccc(NC(=O)c2c(OC)cccc2OC)c(C)c1	none
CCOCCCn1c(SCC(=O)Nc2ccccc2OC)nc2ccccc2c1=O	TDP1 cell noCPT 16µM, DT40 TDP1 CPT inconclusive
Nc1cc(N)cc(N)c1	TDP1 cell noCPT 4.5µM, DT40 TDP1 CPT 4.5µM (no result: IL1B secr inh, HT1080-NT tox, HT1080 IDH1KD tx)
CCOC(=O)c1c(N/C=C(\C#N)c2nc(-c3ccc(OC(C)=O)cc3)cs2)sc2c1CCC2	none
CC(C)c1cc(=O)oc2c3c4c(cc12)CCCN4CCC3	TDP1 cell noCPT inconclusive, DT40 TDP1 CPT 16µM
Cc1cccc(OCCNC(=O)CCc2ccccc2)c1	none
COc1ccccc1CNc1nc(C)c(C(=O)N(C)C)s1	TDP1 cell noCPT inconclusive, DT40 TDP1 CPT inconclusive
O=[N+]([O-])c1cccc(COc2ccc(CN3CCCCC3)cc2)c1	TDP1 cell noCPT 23µM, DT40 TDP1 CPT 21µM
c1ccc(-c2cn(CC3CCCCC3)nn2)cc1	TDP1 cell noCPT 13µM!, DT40 TDP1 CPT inconclusive
NNC(=S)NC1CCCCCCCCCCC1	TDP1 cell noCPT 8.2µM, DT40 TDP1 CPT inconclusive
O=S(=O)(Nc1ccc2c(c1)OCCO2)c1cccc2cccnc12	TDP1 cell noCPT inconclusive
CCCCN(C(=O)COC(=O)c1ccc(C=O)cc1)c1c(N)n(CCC)c(=O)[nH]c1=O	none
COCCCn1c(SCC(=O)c2ccccc2)nc2ccccc2c1=O	TDP1 cell noCPT 23µM, DT40 TDP1 CPT inconclusive
CCOC(=O)c1c(C)[nH]c(C)c1C(=O)CSc1nnc(-c2ccc(OC(F)F)cc2)o1	TDP1 cell noCPT 11.6µM, DT40 TDP1 CPT inconclusive, HT1080-NT tox inconclusive, HT1080 IDH1KD tx inconclusive
O=C1C=C(c2ccccc2C(F)(F)F)C[C@@H](c2ccc3c(c2)OCO3)C1	TDP1 cell noCPT 18.4µM, DT40 TDP1 CPT inconclusive, HT1080-NT tox inconclusive
CCN1C(=O)[C@@H]2[C@@H](c3ccc(-c4ccc(OC)cc4)cc3)N3CCCC[C@@]3(C(=O)OC)[C@@H]2C1=O	TDP1 cell noCPT 16µM, DT40 TDP1 CPT 26µM
Cc1ccn2c(NC3CCCC3)c(-c3ccccn3)nc2c1	IL1B secr inh -96.2, TDP1 cell noCPT 6.51µM, DT40 TDP1 CPT 18.4µM, HT1080-NT tox inconclusive, HT1080 IDH1KD tx inconclusive
O=C(NCc1ccccc1)c1cc(C2COCCN2C(=O)c2ccc3c(c2)CCO3)on1 (stereo unspecified)	none
CCSc1ccc([C@@H]2[C@H]3C(=O)N(C)C(=O)[C@H]3[C@]3(C(=O)OC)CCCCN23)cc1	TDP1 cell noCPT 16.4µM, DT40 TDP1 CPT inconclusive, HT1080 IDH1KD tx inconclusive
CC(C(=O)N1CCc2ccccc21)N1CCN(S(=O)(=O)c2ccc3c(c2)OCCCO3)CC1 (stereo unspecified)	TDP1 cell noCPT inconclusive, DT40 TDP1 CPT inconclusive
CCOC(=O)[C@]12CCCC=C1N(Cc1ccccc1)C(=O)[C@H](CC(=O)NCC13CC4CC(CC(C4)C1)C3)C2	TDP1 cell noCPT inconclusive, DT40 TDP1 CPT inconclusive, HT1080-NT tox inconclusive, HT1080 IDH1KD tx inconclusive
CCOC(=O)c1c(C)[nH]c(C(=O)OCC(=O)Nc2cc(C)c(Cl)cc2OC)c1C	TDP1 cell noCPT 4.61µM, DT40 TDP1 CPT 3.66µM

From PubChem BioAssay
